Data: PubChem BioAssay (Tox21)
Records with an inconclusive call do not appear. Values without a mark were called inactive. The source made the active and inactive calls. The call rests on the fitted dose curve; in most records, active means well fitted curve in the direction sought with a large enough effect in the repeat runs; inconclusive means weak or mixed curves; inactive means no such curve, though single readings can be large; an effect the other way counts as inactive or inconclusive.

system: not listed separately; experiment: qHTS assay to identify small molecule antagonists of the estrogen related receptor (ERR) signaling pathway from Tox21 library - cell viability counter screen (AID 1224834); conditions: ERR reporter cells viability, CellTiter-Fluor, 17.5 h; series mostly up to 92.4 µM; viability change, negative = cytotoxic: at the top concentration; further: nearly all actives have a fitted effect of over 30% in size; further: potency means the concentration at half of the fitted maximal effect
Outline: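 Multiplexed viability counter screen in ERR cells: 17.5 h compound exposure at 37 C, CellTiter-Fluor added, 30 min at 37 C/5% CO2, fluorescence read.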
On the % scale 0 is the no-effect control and ±100 the full control effect.

SMILES	Potency	viability change, negative = cytotoxic
CC(C)COCC(CN(Cc1ccccc1)c1ccccc1)N1CCCC1 (stereo not drawn)	26.6 µM (active)	
C=CC(C)(CCC=C(C)C)OC(=O)CC(C)C (stereo not drawn)		3.38%
CC(C)C(O)(c1ccc(OC(F)(F)F)cc1)c1cncnc1 (stereo not drawn)		-0.194%
CCOC(=O)c1ccc(C#Cc2ccc3c(c2)C(C)(C)CCS3)nc1		-12% [at 42.5 µM]
CO[C@]1(NC(=O)CSC(F)F)C(=O)N2C(C(=O)O)=C(CSc3nnnn3CCO)CO[C@H]21		0.499% [at 42.5 µM]
CC(C)C=O		1.98%
O=C1C(=O)c2ccccc2C(O)=C1C1CCC(c2ccc(Cl)cc2)CC1 (stereo not drawn)		1.32% [at 42.5 µM]
CCCCCCCCCCC(=O)O		-0.572%
COC(=O)CCS		4.59%
Cc1ccc(CO)cc1		4.12%
C=C(C)C(=O)OCCOCCOC(=O)C(=C)C		6.19%
Cc1ccco1		-0.713%
CC(C)=CCC1C(=O)N(c2ccccc2)N(c2ccccc2)C1=O		-3.48% [at 42.5 µM]
CCCCC(CC)CN (stereo not drawn)		-0.932%
CC1=C(Br)C(=O)C(Br)=C/C1=C(/c1ccccc1S(=O)(=O)O)c1cc(Br)c(O)c(Br)c1C	18.6 µM (active)	

target: Luciferin 4-monooxygenase (Photinus pyralis) (UniProt P08659); experiment: qHTS assay to identify small molecule inhibitors of firefly luciferase (AID 1224835); further: nearly all actives have a fitted effect of over 25% in size; conditions: purified P. pyralis luciferase, luminescence inhibition; series mostly up to 52.9 µM; activity change, negative = inhibition: at the top concentration
Outline: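 Quantitative HTS format; KM concentrations of both substrates. Purified P. pyralis FLuc activity quantified from luminescence images.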

Chain of Luciferin 4-monooxygenase (Photinus pyralis) (P08659 whole entry, looked up): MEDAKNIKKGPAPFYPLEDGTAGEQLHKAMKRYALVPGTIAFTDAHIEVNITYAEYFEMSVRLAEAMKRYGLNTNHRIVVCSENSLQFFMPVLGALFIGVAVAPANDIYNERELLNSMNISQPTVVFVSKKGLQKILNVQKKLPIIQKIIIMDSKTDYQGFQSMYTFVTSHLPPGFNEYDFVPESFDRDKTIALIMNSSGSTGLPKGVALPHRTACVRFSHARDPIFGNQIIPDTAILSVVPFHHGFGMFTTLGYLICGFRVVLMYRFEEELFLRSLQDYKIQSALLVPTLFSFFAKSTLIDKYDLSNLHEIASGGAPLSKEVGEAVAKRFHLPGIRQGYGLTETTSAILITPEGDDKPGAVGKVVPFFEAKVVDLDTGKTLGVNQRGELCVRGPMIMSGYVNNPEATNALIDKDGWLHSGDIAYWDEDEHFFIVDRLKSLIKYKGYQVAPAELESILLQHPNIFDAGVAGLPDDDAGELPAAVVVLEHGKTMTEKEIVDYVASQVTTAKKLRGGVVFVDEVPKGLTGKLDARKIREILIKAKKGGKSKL

SMILES	activity change, negative = inhibition
Brc1cc2ccccc2c2ccccc12	-7.97% [at 115 µM]
Cc1cccc(O)c1N	3.7% [at 115 µM]
O=C1C(=O)c2ccccc2C(O)=C1C1CCC(c2ccc(Cl)cc2)CC1 (stereo not drawn)	1.7%

system: not listed separately; experiment: qHTS assay to identify small molecule agonists of the constitutive androstane receptor (CAR) signaling pathway - cell viability counter screen (AID 1224836); conditions: HepG2-CYP2B6-hCAR viability, CellTiter-Fluor, 23 h, PK11195 added to every well; series mostly up to 92.4 µM; viability change, negative = cytotoxic: at the top concentration; further: nearly all actives have a fitted effect of over 45% in size; further: potency means the concentration at half of the fitted maximal effect
Outline: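 Compound titrations (15 concentrations) went onto HepG2-CYP2B6-hCAR cells 4 h after seeding, alongside PK11195 at a final 0.75 uM; a 23 h, 37 C/5% CO2 incubation preceded CellTiter-Fluor viability measurement.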

SMILES	viability change, negative = cytotoxic	Potency
C=C/C(C)=C/C/C=C(\C)CCC=C(C)C	5.88%	
Cc1cscn1	-0.672%	
c1ccc(C[n+]2cccc3ccccc32)cc1	-12.6%	
C[C@@H](O)[C@H]1C(=O)N2C(C(=O)O)=C([C@H]3CCCO3)S[C@H]12	4.23% [at 42.5 µM]	
c1csc(SSc2cccs2)c1		54.5 µM (active)
O=C=Nc1ccc(Cl)c(Cl)c1	1.98%	
CC(CN(C)C)C(C)(O)Cc1ccc(Cl)cc1 (stereo not drawn)	-5.72% [at 42.5 µM]	
Nc1ncnc2c1ncn2[C@H]1CC[C@@H](CO)O1	-8.36%	
CCC=CC#N	-7.64%	
CS(=O)(=O)c1ccc(-c2cn3ccccc3n2)cc1	-11% [at 42.5 µM]	
CC1CC(C)C(=O)C1=O (stereo not drawn)	5.57%	
CCCCCCCCCI	11.9%	
N#CCc1ccc(Cl)cc1Cl	-0.396%	
COc1ccc(OC(=O)N(CC(=O)O)Cc2ccc(OCCc3nc(-c4ccccc4)oc3C)cc2)cc1	-11.5% [at 42.5 µM]	
CN1C(C(=O)Nc2ccccn2)=C(O)c2sccc2S1(=O)=O	1.24% [at 42.5 µM]	
CC1(C)S[C@@H]2[C@H](NC(=O)C(c3ccccc3)S(=O)(=O)O)C(=O)N2[C@H]1C(=O)O (stereo partly drawn)	6.59% [at 42.5 µM]	
CCCCCC[C@@H](O)C/C=C\CCCCCCCC(=O)OCC(O)CO (stereo partly drawn)	0.63%	
Nc1ccc(N=Nc2ccccc2)c(N)c1		30 µM (active)
CCCCN1CCCC1C(=O)Nc1c(C)cc(C)cc1C (stereo not drawn)	-9.05% [at 42.5 µM]	

SMILES	viability change, negative = cytotoxic	Potency
NC(=O)c1ccncc1	2.97%	
COC(=O)c1nc(Cl)c(Cl)nc1N	-27.3% [at 42.5 µM]	
O=c1[nH]ncc2ccccc12	14.4%	
O=C(OCC(O)CO)c1ccccc1Nc1ccnc2cc(Cl)ccc12 (stereo not drawn)	0.905% [at 42.5 µM]	
CC(C)COCC(CN(Cc1ccccc1)c1ccccc1)N1CCCC1 (stereo not drawn)		29.8 µM (active)
C=CC(C)(CCC=C(C)C)OC(=O)CC(C)C (stereo not drawn)	9.22%	
CC(C)C(O)(c1ccc(OC(F)(F)F)cc1)c1cncnc1 (stereo not drawn)	-1.39%	
CCOC(=O)c1ccc(C#Cc2ccc3c(c2)C(C)(C)CCS3)nc1	4.91% [at 42.5 µM]	
CO[C@]1(NC(=O)CSC(F)F)C(=O)N2C(C(=O)O)=C(CSc3nnnn3CCO)CO[C@H]21	-2.12% [at 42.5 µM]	
CC(C)C=O	6.02%	
CCCCCCCCCCC(=O)O	-4.89%	
COC(=O)CCS	9.05%	
Cc1ccc(CO)cc1	-0.988%	
C=C(C)C(=O)OCCOCCOC(=O)C(=C)C	-1.19%	
Cc1ccco1	-2.37%	
CC(C)=CCC1C(=O)N(c2ccccc2)N(c2ccccc2)C1=O	-12% [at 42.5 µM]	
CCCCC(CC)CN (stereo not drawn)	0.0168%	
CC1=C(Br)C(=O)C(Br)=C/C1=C(/c1ccccc1S(=O)(=O)O)c1cc(Br)c(O)c(Br)c1C		18.6 µM (active)

system: not listed separately; experiment: qHTS assay to identify small molecule antagonists of the constitutive androstane receptor (CAR) signaling pathway - cell viability counter screen (AID 1224837); conditions: HepG2-CYP2B6-hCAR viability, CellTiter-Fluor, 23 h, co-treated with 50 nM CITCO; series mostly up to 92.4 µM; activity change, negative = cytotoxicity: at the top concentration; further: nearly all actives have a fitted effect of over 45% in size; further: potency means the concentration at half of the fitted maximal effect
Outline: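 Read-out: CellTiter-Fluor fluorescence after 23 hr at 37 C/5% CO2. Cells: HepG2 double-stable for hCAR and CYP2B6-2.2kb. Compounds tested at 15 concentrations in the presence of CITCO, final concentration 50 nM.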

SMILES	activity change, negative = cytotoxicity	Potency
C=C/C(C)=C/C/C=C(\C)CCC=C(C)C	2.17%	
Cc1cscn1	2.62%	
C[C@@H](O)[C@H]1C(=O)N2C(C(=O)O)=C([C@H]3CCCO3)S[C@H]12	0.609% [at 42.5 µM]	
c1csc(SSc2cccs2)c1		48.6 µM (active)
O=C=Nc1ccc(Cl)c(Cl)c1	3.27%	
CC(CN(C)C)C(C)(O)Cc1ccc(Cl)cc1 (stereo not drawn)	-5.53% [at 42.5 µM]	
Nc1ncnc2c1ncn2[C@H]1CC[C@@H](CO)O1	1.96%	
CCC=CC#N	-10.4%	
CC1CC(C)C(=O)C1=O (stereo not drawn)	1.13%	
CCCCCCCCCI	3.02%	
N#CCc1ccc(Cl)cc1Cl	-0.372%	
CN1C(C(=O)Nc2ccccn2)=C(O)c2sccc2S1(=O)=O	-0.713% [at 42.5 µM]	
CC1(C)S[C@@H]2[C@H](NC(=O)C(c3ccccc3)S(=O)(=O)O)C(=O)N2[C@H]1C(=O)O (stereo partly drawn)	0.119% [at 42.5 µM]	
CCCCCC[C@@H](O)C/C=C\CCCCCCCC(=O)OCC(O)CO (stereo partly drawn)	1.52%	
Nc1ccc(N=Nc2ccccc2)c(N)c1		53.3 µM (active)
CCCCN1CCCC1C(=O)Nc1c(C)cc(C)cc1C (stereo not drawn)	1.68% [at 42.5 µM]	
NC(=O)c1ccncc1	-0.312%	

SMILES	activity change, negative = cytotoxicity	Potency
COC(=O)c1nc(Cl)c(Cl)nc1N		29.8 µM (active)
O=c1[nH]ncc2ccccc12	4.73%	
O=C(OCC(O)CO)c1ccccc1Nc1ccnc2cc(Cl)ccc12 (stereo not drawn)	-14.9% [at 42.5 µM]	
CC(C)COCC(CN(Cc1ccccc1)c1ccccc1)N1CCCC1 (stereo not drawn)		29.8 µM (active)
C=CC(C)(CCC=C(C)C)OC(=O)CC(C)C (stereo not drawn)	3.7%	
CC(C)C(O)(c1ccc(OC(F)(F)F)cc1)c1cncnc1 (stereo not drawn)	1.14%	
CCOC(=O)c1ccc(C#Cc2ccc3c(c2)C(C)(C)CCS3)nc1	-1.93% [at 42.5 µM]	
CO[C@]1(NC(=O)CSC(F)F)C(=O)N2C(C(=O)O)=C(CSc3nnnn3CCO)CO[C@H]21	0.877% [at 42.5 µM]	
CC(C)C=O	0.769%	
CCCCCCCCCCC(=O)O	1.96%	
COC(=O)CCS	-3.15%	
Cc1ccc(CO)cc1	4.59%	
C=C(C)C(=O)OCCOCCOC(=O)C(=C)C	0.743%	
Cc1ccco1	-1.02%	
CC(C)=CCC1C(=O)N(c2ccccc2)N(c2ccccc2)C1=O	-7.5% [at 42.5 µM]	
CC1=C(Br)C(=O)C(Br)=C/C1=C(/c1ccccc1S(=O)(=O)O)c1cc(Br)c(O)c(Br)c1C		33 µM (active)
